± gives the standard deviation.
System: EfPiwi piRISC loaded with L1MC piRNA (26 nt)
Test: pre-steady-state target cleavage rate (min^-1); auxiliary factor: 500 nM Ephydatia muelleri Gtsf1; guide: L1MC piRNA 5'p-UAACUAAAUACUAUGCAAGCUGUAGG; MIWI and MILI are mouse PIWI proteins and EfPiwi is from a freshwater sponge; tags in brackets are library labels; higher = faster piRNA-guided slicing of the target
Method in brief: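 Cleave-'n-Seq: a transcribed, DNA-blocked target RNA library (0.1 nM) was mixed with 1 nM active affinity-purified piRISC carrying one synthetic guide, with or without 500 nM GTSF1 partner protein, in HEPES–potassium acetate buffer at 33 °C for 0–8 or 0–960 min. Uncleaved targets were sequenced and normalised to depth and to weakly complementary targets. Three trials were pooled, and k3 was capped at 0.0001 min^-1. The pre-steady-state cleavage rate came from a burst-and-steady-state fit.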

Row | Sequence | pre-steady-state target cleavage rate
1 | UCCUGGAACAGCUUAGCAUAGUAUUUAGUUA | 0.0218 ± 0.0061
2 | UCCUGGAACAGCUAGCAUAGUAUUUAGUAA | 0.00289 ± 0.0015
3 | UCCUGGAUGUCGAAGGAUAGUAUUAAGUUA | < 0.0001
4 | UCCUGGAUGUCGAACGUAUCUAUUUAGUAA | < 0.0001
5 | UCCUGGUUCAGCUUGCAUAGUAUUUUGUUA | 0.00528 ± 0.0032
6 | UCCUGGAUCACGUUGCAUAGUAUUUAGUUA | 0.0686 ± 0.017
7 | UCCUGCUACAGCUUGCAUAGUAAUUUCAAA | 0.00378 ± 0.0027
8 | UCCUGGAUGUCCUUGCAUAGUAUUUAGCUUA | 0.0051 ± 0.0028
9 | UCCUGCUACAGCUUGCAUAGUAUAUAGAUA | 0.00352 ± 0.0017
10 | UCCUGCAUGAGCUUGCAUAGUAUUUAGUUA | 0.0163 ± 0.0047
11 | UCCUGCUAGUGCUUGCAUAGUAUUUAGAAA | 0.00258 ± 0.0014
12 | UCCUGGUACAGCUAUGCAUAGUAUUUAGUUA | 0.0292 ± 0.0094
13 | UCCUGGAACAGCUUGGAUAGUAUUUACAAA | 0.00254 ± 0.0019
14 | UCCUGCUACAGCUUGCAUAGUUAUUAGUAA | 0.00306 ± 0.0017
15 | UCCUGGAUGUCGAACGUUACUAUUUAGUUA | < 0.0001
16 | UCCUCCUACAGCUUGCAUUGUUUUUAGUUA | 0.00277 ± 0.0025
17 | UCCUGGAUGUCGAACGUAAGGAUUUAGUUA | < 0.0001
18 | UCCUGCUACAGCUUGCAUAGUAUUGUAGUUA | 0.00279 ± 0.0016
19 | UCCUGCUACAGCUUGCUUAGUAUUUUCAAA | 0.00321 ± 0.003
20 | UCCUGCUAGUCCUUGCAUAGUAUUUAGAAA | 0.00294 ± 0.0025

Row | Sequence | pre-steady-state target cleavage rate
21 | UCCUGGAACACUUGCAUAGUAUUUAGUUA | 0.0107 ± 0.0034
22 | UCCUGGAUGUCGAACGUAUGUCUUUAGUUA | < 0.0001
23 | UCCUCGUACAGCUUGCAUUGUAUUUAGUUA | 0.0163 ± 0.004
24 | UCCUCCUACAGCUUGCAAAGUAAUUAGUUA | 0.00531 ± 0.0022
25 | UCCUGGAUGUCGAACCCUAGUAUUUAGUUA | < 0.0001
26 | UCCUGGAUGUCGAACGAUACAUUUUAGUUA | < 0.0001
27 | UCCUCGAACAGCUUGCAUAGUAUUUACAAA | 0.00433 ± 0.0025
28 | UCCUGGAUGUCGAACGUAUGUAUUUUAGUUA | < 0.0001
29 | UCCUGCUACAGCUUGCAAACUAUUUAGUUA | 0.00535 ± 0.002
30 | UCCUGCAACAGCUUGGAUAGUAUUUAGUUA | 0.0256 ± 0.0066
31 | UCCUGGAUGUCGAACCAUUCAAUUUAGUUA | < 0.0001
32 | UCCUCCUACAUCUUGCAUAGUAUUUAGUUA | 0.0662 ± 0.02
33 | UCCUGGAUGUCCUUGCAUAGUAGUUAGUUA | 0.00555 ± 0.0031
34 | UCCUGGAUGUCGAACGAUAGUAUUUAGUUA | < 0.0001
35 | UCCUGGAUCACCAUGCAUAGUAUUUAGUUA | 0.013 ± 0.0061
36 | UCCUGCUUCAGCUUGCAUACUAUUUAGUUA | 0.00801 ± 0.0025
37 | UCCUGCUACACCUUCCAUAGUAUUUAGUUA | 0.00334 ± 0.0022
38 | UCCUGCUUGAGCUUGCAUAGUAUUUAGAAA | 0.00479 ± 0.0016
39 | UCCUGCAACAGCUUGCAUAGUAUUUACAAA | 0.00305 ± 0.0022
40 | UCCUCCAACAGCUAGCAUAGUAUUUAGUUA | 0.00798 ± 0.0027
